From PubChem BioAssay (Tox21)
Inconclusive results are not listed. A call without a number means that no potency is given here. A number with no mark means an inactive call. Calls of active or inactive are those of the source. Calls follow the shape of the dose curve; as a rule, active = well fitted cell-killing curve with a large enough effect in the repeat runs; inconclusive = weak or mixed curves, or effect the other way; inactive = flat fitted curve, though single readings scatter.

Tests used:
[1] = cAMP Responsive Elements (CRE) small molecule antagonists, cell-based qHTS assay: qHTS cell viability counter screen (AID 2060913); conditions: CRE-bla HEK293T viability, CellTiter-Glo luminescence, 5 h; series mostly up to 92.4 µM; also: nearly all actives have a fitted effect of over 40% in size
Outline: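 CRE-bla HEK293T cells were seeded in assay medium with 10% dialyzed FBS, incubated 18 hrs at 37 C, then exposed to compounds plus 0.25 uM final NKH477 for 3 hrs. Viability was read by CellTiter-Glo luminescence after 30 min, in the same wells.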

[2] = cAMP Responsive Elements (CRE) small molecule agonists, cell-based qHTS assay: qHTS cell viability counter screen (AID 2060914); conditions: CRE-bla HEK293T viability, CellTiter-Glo luminescence, 5 h; series mostly up to 92.4 µM; also: nearly all actives have a fitted effect of over 50% in size
Outline: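 Luminescence read-out (CellTiter-Glo, 30 min RT) of ATP-based viability in CRE-bla HEK 293T cells, run in the same wells as the β-lactamase reporter assay after 3 h compound treatment at 37 °C.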
Potency is read from the fitted curve at half-maximal effect.

| Compound | Potency [1] | Potency [2] | viability change, negative = cytotoxic [1] | activity change, negative = cytotoxicity [2] |
| --- | --- | --- | --- | --- |
| O=C(O)c1ccccc1C(=O)O | inactive | inactive | – | – |
| CCC(=O)c1c(O)cc(O)cc1O | inactive | inactive | – | – |
| CC[C@@]1(O)C(=O)OCc2c1cc1n(c2=O)Cc2cc3c(CN(C)C)c(O)ccc3nc2-1 | inactive | inactive | – | – |
| CCCCCCCCC1CCC(=O)O1 (stereo not given) | inactive | inactive | – | – |
| O=C(Cl)c1cc(C(=O)Cl)cc(C(=O)Cl)c1 | inactive | inactive | – | – |
| CC1(CO)CN(c2ccccc2)NC1=O (stereo not given) | inactive | inactive | – | – |
| CCCCCCCCCCCCCOP(=O)(O)O | inactive | inactive | – | – |
| CCCCN(CCCC)C(=O)N(CCCC)CCCC | inactive | inactive | – | – |
| CCOC(=O)CS | inactive | inactive | – | – |
| C=C(C)CNCC | inactive | inactive | – | – |
| Nc1ccn([C@@H]2O[C@H](CO)[C@@H](O)C2O)c(=O)n1 (stereo not given in full) | inactive | inactive | – | – |
| CC(C)C(=O)c1ccccc1 | inactive | inactive | – | – |
| CC1(C)S[C@@H]2[C@H](NC(=O)COc3ccccc3)C(=O)N2[C@H]1C(=O)O | inactive | inactive | – | – |
| COCCOCCOCCO | inactive | inactive | – | – |
| C=C(C)[C@H]1CC=C(C)CC1 | inactive | inactive | – | – |
| Cc1nc2ccccc2s1 | inactive | inactive | – | – |
| Cn1c(=O)c2c(ncn2CC(=O)O)n(C)c1=O | inactive | inactive | – | – |
| CS(=O)(=O)O | inactive | inactive | – | – |
| Oc1cccc(Nc2ccccc2)c1 | inactive | inactive | – | – |
| CC1=CC(=C(c2ccc(N)cc2)c2ccc(N)cc2)C=CC1=N | – | – | -2.05% [at 8.39 µM] | -0.199% [at 8.39 µM] |
| CCOCCOCCO | inactive | inactive | – | – |
| Nc1c2c(nc3ccccc13)CCCC2 | inactive | inactive | – | – |
| NC(=O)Nc1nc2ccccc2[nH]1 | inactive | inactive | – | – |
| O=P(O)(O)OP(=O)(O)O | inactive | inactive | – | – |
| Cc1ccsc1C(=CCCN1CCC[C@@H](C(=O)O)C1)c1sccc1C | inactive | inactive | – | – |
| CC(=O)N[C@@H](CCC(=O)O)C(=O)O | inactive | inactive | – | – |
| CCCOCCOCCOCCO | inactive | inactive | – | – |

| Compound | Potency [1] | Potency [2] | viability change, negative = cytotoxic [1] | activity change, negative = cytotoxicity [2] |
| --- | --- | --- | --- | --- |
| CC(C)c1ccc2ncccc2c1 | inactive | inactive | – | – |
| COc1ccc([C@@H]2Sc3ccccc3N(CCN(C)C)C(=O)[C@@H]2OC(C)=O)cc1 | inactive | inactive | – | – |
| C/C=C(C)/C=C/C=C(C)C | inactive | inactive | – | – |
| CCC(C)c1ccccc1O (stereo not given) | inactive | inactive | – | – |
| COC(=O)c1cccc(Cl)c1 | inactive | inactive | – | – |
| CCCCCCN | inactive | inactive | – | – |
| Cc1ccc(S(=O)(=O)NCl)cc1 | inactive | inactive | – | – |
| CCO[Si](CCCCl)(OCC)OCC | inactive | inactive | – | – |
| CCCC/C=C/C=C\C=O | inactive | inactive | – | – |
| O=C(c1ccc(Cl)cc1)c1ccc(Cl)cc1 | inactive | inactive | – | – |
| Oc1cc(O)c2c(c1)O[C@H](c1ccc(O)c(O)c1)[C@H](O)C2 | inactive | inactive | – | – |
| Cn1c(=O)c2[nH]cnc2n(C)c1=O | inactive | inactive | – | – |
| CCCCCCCCCCC[C@@H](C[C@@H]1OC(=O)[C@H]1CCCCCC)OC(=O)[C@H](CC(C)C)NC=O | inactive | inactive | – | – |
| CCCCOCCOCCOCCCC | inactive | inactive | – | – |
| Nc1ccc(N=Nc2ccccc2)c(N)n1 | inactive | inactive | – | – |
| Cc1ccc(C(C)(C)C)c(O)c1 | inactive | inactive | – | – |
| O=C(CC(C(=O)OC1CCCCC1)S(=O)(=O)O)OC1CCCCC1 (stereo not given) | inactive | inactive | – | – |
| CC(=O)NO | inactive | inactive | – | – |
| O=[N+]([O-])c1cccc(Cl)c1Cl | inactive | inactive | – | – |
| O=C[C@H](O)[C@@H](O)[C@H](O)[C@H](O)CO | inactive | inactive | – | – |
| CCCC(c1cc(C(C)(C)C)c(O)cc1C)c1cc(C(C)(C)C)c(O)cc1C | 24.6 µM (active) | 31 µM (active) | – | – |
| Cc1c(NC(=O)c2cccnc2)c(=O)n(-c2ccccc2)n1C | inactive | inactive | – | – |
| C[C@H]1C[C@H]2[C@@H]3CCC4=CC(=O)C=C[C@]4(C)[C@H]3C(=O)C[C@]2(C)[C@@]1(O)C(=O)CO | inactive | inactive | – | – |
| CCCC(O)C(CC)CO (stereo not given) | inactive | inactive | – | – |
| C[C@@H]1CCC[C@H](C)N1 | inactive | inactive | – | – |
| CNC(C)=O | inactive | inactive | – | – |
| CN(C)CCC=C1c2ccccc2C=Cc2ccccc21 | inactive | inactive | – | – |

| Compound | Potency [1] | Potency [2] | viability change, negative = cytotoxic [1] | activity change, negative = cytotoxicity [2] |
| --- | --- | --- | --- | --- |
| CC(C)C=O | inactive | inactive | – | – |
| Cc1c2oc3c(C)ccc(C(=O)N[C@@H]4C(=O)N[C@H](C(C)C)C(=O)N5CCC[C@H]5C(=O)N(C)CC(=O)N(C)[C@@H](C(C)C)C(=O)O[C@@H]4C)c3nc-2c(C(=O)N[C@@H]2C(=O)N[C@H](C(C)C)C(=O)N3CCC[C@H]3C(=O)N(C)CC(=O)N(C)[C@@H](C(C)C)C(=O)O[C@@H]2C)c(N)c1=O | inactive | inactive | – | – |
| CC(C)=CCC/C(C)=C/CO | inactive | inactive | – | – |
| CS(C)(=O)=O | inactive | inactive | – | – |
| S=C(SSSSSSC(=S)N1CCCCC1)N1CCCCC1 | – | – | 6.65% [at 18.9 µM] | -4.69% [at 18.9 µM] |
| O=C1Nc2ccccc2C1=O | inactive | inactive | – | – |
| C[Si](Cl)(c1ccccc1)c1ccccc1 | inactive | inactive | – | – |
| FC(F)(F)c1cccc(Cl)c1 | inactive | inactive | – | – |
| CC(=O)[O][Al] | inactive | inactive | – | – |
| CC(=O)CC(=O)Nc1ccccc1C | inactive | inactive | – | – |
| CC(C)=CCCC(C)CCOC(=O)C(C)C (stereo not given) | inactive | inactive | – | – |
| C(=C/c1ccccc1)/c1ccccc1 | inactive | inactive | – | – |
| NCCNCCO | inactive | inactive | – | – |
| OCCC(F)(F)C(F)(F)C(F)(F)C(F)(F)C(F)(F)C(F)(F)F | inactive | inactive | – | – |
| CN(C)CCC(c1ccc(Cl)cc1)c1ccccn1 (stereo not given) | inactive | inactive | – | – |
| CCCCC(CC)C(=O)O (stereo not given) | inactive | inactive | – | – |
| CCCCCC[C@@H](CCC)C(=O)O | inactive | inactive | – | – |
| CC(=O)Oc1ccc(C(=C2CCCCC2)c2ccc(OC(C)=O)cc2)cc1 | inactive | inactive | – | – |
| Nc1ccc(S(=O)(=O)NC(=O)c2ccccc2)cc1 | inactive | inactive | – | – |
| CC1=C(/C=C/C(C)=C\C=C\C(C)=C\C(=O)O)C(C)(C)CCC1 | inactive | inactive | – | – |
| COc1ccccc1OCCNCC(O)COc1cccc2[nH]c3ccccc3c12 (stereo not given) | inactive | inactive | – | – |
| O=C(O)/C=C\C(=O)O | inactive | inactive | – | – |
| CCOC(=O)Nc1ccc(NCc2ccc(F)cc2)nc1N | inactive | inactive | – | – |
| C[C@]12C=CC(=O)C=C1CC[C@@H]1[C@@H]2[C@@H](O)C[C@@]2(C)[C@H]1CC[C@]2(O)C(=O)CO | inactive | inactive | – | – |
| NC[C@H]1O[C@H](O[C@H]2[C@H](O)[C@@H](O[C@H]3O[C@H](CO)[C@@H](O)[C@H](N)[C@H]3O)[C@H](N)C[C@@H]2N)[C@H](O)[C@@H](O)[C@@H]1O | – | – | -0.639% [at 8.39 µM] | 14.7% [at 8.39 µM] |
| CCCCCCCO | inactive | inactive | – | – |
| CC(=O)O[C@H]1CC[C@@]2(C)C(=CC[C@@H]3[C@@H]2CC[C@]2(C)C(C(C)=O)=CC[C@@H]32)C1 | inactive | inactive | – | – |

| Compound | Potency [1] | Potency [2] | viability change, negative = cytotoxic [1] | activity change, negative = cytotoxicity [2] |
| --- | --- | --- | --- | --- |
| O=C1OCCO1 | inactive | inactive | – | – |
| NC(=S)Nc1cccc2ccccc12 | – | – | 19.4% [at 8.39 µM] | -4.32% [at 8.39 µM] |
| CCCNC(C)C(=O)Nc1c(C)csc1C(=O)OC (stereo not given) | inactive | inactive | – | – |
| Cc1cc(-c2ccccc2)nnc1NCCN1CCOCC1 | inactive | inactive | – | – |
| c1c[nH]cn1 | inactive | inactive | – | – |
| NC(=O)c1cccc([N+](=O)[O-])c1 | inactive | inactive | – | – |
| Cc1cncc(C)c1 | inactive | inactive | – | – |
| CC1=C(O)C(=O)CO1 | inactive | inactive | – | – |
| Oc1ccc2cc(SSc3ccc4cc(O)ccc4c3)ccc2c1 | inactive | inactive | – | – |
| NC(Cc1ccc(F)cc1)C(=O)O (stereo not given) | – | – | 19.3% [at 8.39 µM] | 0.316% [at 8.39 µM] |
| CCCn1cc[n+](C)c1C | inactive | inactive | – | – |
| CCCCCCCCCCCCCCCCCCOCC(O)CO (stereo not given) | inactive | inactive | – | – |
| O=C(OCc1ccccc1)c1ccc(O)cc1 | inactive | inactive | – | – |
| CCCc1cc(C(N)=S)ccn1 | inactive | inactive | – | – |
| CCc1ccc(C(c2ccc(CC)cc2)C(Cl)Cl)cc1 | inactive | inactive | – | – |
| C[C@H](CCC(=O)O)[C@H]1CC[C@H]2[C@@H]3[C@H](O)C[C@@H]4C[C@H](O)CC[C@]4(C)[C@H]3CC[C@]12C | inactive | inactive | – | – |
| CNc1ccccc1 | inactive | inactive | – | – |
| CC(C)N(c1ccccc1)C(C)C | inactive | inactive | – | – |
| CCc1ccccc1CC | inactive | inactive | – | – |
| Cc1nc(C)c(C)nc1C | inactive | inactive | – | – |
| COC(=O)c1ccc(C)cc1 | inactive | inactive | – | – |
| O=C(CO)[C@@H](O)[C@H](O)[C@H](O)CO | inactive | inactive | – | – |
| C/C=C/C=C/CO | inactive | inactive | – | – |
| CC1CCN(CCCC(=O)c2ccc(F)cc2)CC1 | inactive | inactive | – | – |
